Measured values published in PubChem BioAssay (NCI).
Values joined by “and” are separate entries in the source; they are usually repeats but may differ in a detail not shown here. Equal values may be shown once. This is part of a sample that, as a whole, favours compounds with a hit. Of some 83,000 tested, about 20% had one in any assay.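 48-hour exposure, single concentration, 96-well plates; percent growth endpoint where 0 means no net growth. Active: below 10.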 Active and inactive are the calls of the source.

How the values were obtained:
Experiment in all cases: NCI-60 one-dose screen, 48 h (100 = growth as untreated, 0 = no growth, -100 = all killed)
[1] = test system: SW-620 colon; settings: 10 µM unless noted
[2] = test system: MCF7 breast
[3] = test system: HCT-116 colon; settings: 10 µM unless noted
[4] = test system: HCC-2998 colon; settings: 10 µM unless noted

Cc1c(N)nc([C@H](CC(N)=O)NC[C@H](N)C(N)=O)nc1C(=O)N[C@H](C(=O)N[C@H](C)[C@@H](O)[C@H](C)C(=O)N[C@H](C(=O)NCCc1nc(-c2nc(C(=O)NCCC[S+](C)C)cs2)cs1)[C@@H](C)O)C(OC1OC(CO)C(O)C(O)C1OC1OC(CO)C(O)C(OC(N)=O)C1O)c1cnc[nH]1 (stereo partly specified)
growth [1]: 83.4% [2.5 µM] (inactive) | growth ([2]; 2.5 µM): 52.9% (inactive) | growth ([2]; 25 µM): 15.6% (inactive) and 0.932% (active) | growth [3]: 34.2% [2.5 µM] (inactive) | growth [4]: 5.84% [2.5 µM] (active)

NCCc1ccc(OCc2ccccc2)c(OCc2ccccc2)c1
growth [1]: 83.7% (inactive) | growth ([2]; 10 µM): 69.9% (inactive) | growth [3]: 61.8% (inactive) | growth [4]: 34.6% (inactive)

COc1ccc(OC)c(/C=C/[N+](=O)[O-])c1
growth [1]: -38.7% (active) | growth ([2]; 10 µM): -1.64% (active) | growth [3]: -81.5% (active) | growth [4]: -82.4% (active)

C[C@]12CC[C@H](O)CC1=CC[C@@H]1[C@@H]2CC[C@]2(C)C(=O)CC[C@@H]12
growth [1]: 110% (inactive) | growth ([2]; 10 µM): 130% (inactive) | growth [3]: 91.6% (inactive) | growth [4]: 90.7% (inactive)

CC[n+]1c(-c2ccccc2)c2cc(N)ccc2c2ccc(N)cc21
growth [1]: 17.9% (inactive) | growth [3]: 13.8% (inactive) | growth [4]: 6.95% (active)

CC1=C(CO)C2=C(C)C3(CC3)[C@@](C)(O)C(=O)C2=C1
growth [1]: 26.3% (inactive) | growth ([2]; 10 µM): 8.34% (active) | growth [3]: 2.68% (active) | growth [4]: -76.7% (active)

CCOC(=O)C(NC(=O)C(Cc1ccc(N(CCCl)CCCl)cc1)NC(C)=O)C(C)C (stereo unspecified)
growth [1]: 69.4% (inactive) | growth ([2]; 10 µM): 61.9% (inactive) | growth [3]: 77.2% (inactive) | growth [4]: 73.2% (inactive)

COC1CC(CC2CCC(C)C(C(C)C(=O)O)O2)OC2(OC(C)(C3CCC(C)(C4OC(C5OC(O)(CO)C(C)CC5C)CC4C)O3)CC2C)C1C (stereo unspecified)
growth [1]: 6.56% (active) | growth ([2]; 10 µM): 8.04% (active) | growth [3]: 3.98% (active) | growth [4]: -10% (active)

Oc1cc[c]([Hg][Cl])cc1
growth [1]: 105% (inactive) | growth ([2]; 10 µM): 50.5% (inactive) | growth [3]: 91% (inactive) | growth [4]: 114% (inactive)

CC[C@@]1(O)C[C@H](OC2CC(N(C)C)C(OC3CC(O)C(OC4CCC(=O)C(C)O4)C(C)O3)C(C)O2)c2c(cc3c(c2O)C(=O)c2c(O)ccc(O)c2C3=O)[C@H]1C(=O)OC (stereo partly specified)
growth [1]: -1.19% (active) | growth ([2]; 10 µM): 0.371% (active) | growth [3]: -58.7% (active) | growth [4]: -77.5% (active)

CC1=C2C(=O)[C@H]3[C@@H](CC=C4C[C@@H](O)CC[C@@]43C)[C@@H]2CC[C@]12O[C@@H]1C[C@H](C)CN[C@H]1[C@H]2C
growth [1]: 99.2% (inactive) | growth ([2]; 10 µM): 91.6% (inactive) | growth [3]: 45.5% (inactive) | growth [4]: 141% (inactive)

CC1CCC2(NC1)OC1CC3C4CCC5CC(OC6OC(CO)C(OC7OC(CO)C(O)C(OC8OCC(O)C(O)C8O)C7OC7OC(CO)C(O)C(O)C7O)C(O)C6O)CCC5(C)C4CCC3(C)C1C2C (stereo unspecified)
growth ([2]; 100 µM): -86% (active) and -100% (active)

CCC(=O)OC1CCn2c1nc1c2C(=O)C(C)=C(N2CC2)C1=O (stereo unspecified)
growth [1]: 3.77% (active) | growth ([2]; 10 µM): -15.6% (active) | growth [3]: 1.09% (active) | growth [4]: -52.9% (active)

CCCCCCCCCCCC1CCCC(C)N1 (stereo unspecified)
growth [1]: 49.4% (inactive) | growth ([2]; 10 µM): 44.1% (inactive) | growth [3]: 65% (inactive) | growth [4]: -72.4% (active)

CCC1(O)CC(OC2CC(N(C)C)C(OC3CC4OC5CC(=O)C(C)OC5OC4C(C)O3)C(C)O2)c2c(cc3c(c2O)C(=O)c2c(O)ccc(O)c2C3=O)C1C(=O)OC (stereo unspecified)
growth [1]: -11.4% (active) | growth ([2]; 10 µM): 2.21% (active) | growth [3]: -2.93% (active) | growth [4]: -89.9% (active)

CN1CCN(c2ccc([N+](=O)[O-])c3no[n+]([O-])c23)CC1
growth [1]: -70.9% (active) | growth ([2]; 10 µM): -49.3% (active) | growth [3]: -66.5% (active)

COc1ccccc1/C=C(/C)[N+](=O)[O-]
growth [1]: 49.8% (inactive) and 106% (inactive) | growth ([2]; 10 µM): 7.37% (active) and 105% (inactive) | growth [3]: 44% (inactive) and 98.6% (inactive) | growth [4]: 103% (inactive) and 99% (inactive)

Cc1cc(N=Nc2ccccc2C)ccc1N
growth [1]: 84.7% (inactive) | growth ([2]; 10 µM): 58.7% (inactive) | growth [3]: 78.1% (inactive)

C[C@H]1CCC/C=C/[C@@H]2C[C@H](O)C[C@H]2[C@H](O)/C=C/C(=O)O1
growth [1]: -20.4% (active) | growth ([2]; 10 µM): -11.9% (active) | growth [3]: -70.8% (active) | growth [4]: -49.5% (active)
